Assay results reported in PubChem BioAssay (NCI).
This is part of a sample that, as a whole, favours compounds with a hit. Of some 83,000 tested, about 20% had one in any assay.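 Cell lines were cultured in 96-well plates, exposed to a single compound concentration, and assessed for percent growth 48 hours later.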 Values without a mark were called inactive. The source made the active and inactive calls. Rule for the calls: active = growth percent below 10; inactive = the rest.

What was measured:
Experiment in all cases: NCI-60 one-dose screen, 48 h (100 = growth as untreated, 0 = no growth, -100 = all killed)
Details in all cases: 10 µM unless noted
NCI-H23 lung = system: NCI-H23 lung
NCI-H226 lung = system: NCI-H226 lung
NCI-H322M lung = system: NCI-H322M lung
HOP-62 NSCLC = system: HOP-62 NSCLC
NCI-H460 lung = system: NCI-H460 lung
HOP-92 NSCLC = system: HOP-92 NSCLC
NCI-H522 lung = system: NCI-H522 lung
786-0 renal = system: 786-0 renal
COLO 205 colon = system: COLO 205 colon
DU-145 prostate = system: DU-145 prostate
K-562 leukemia = system: K-562 leukemia
MALME-3M melanoma = system: MALME-3M melanoma
MDA-MB-231 breast = system: MDA-MB-231 breast
RXF 393 renal = system: RXF 393 renal
SF-268 CNS = system: SF-268 CNS
SF-295 CNS = system: SF-295 CNS
SF-539 CNS = system: SF-539 CNS
UACC-257 melanoma = system: UACC-257 melanoma
M14 melanoma = system: M14 melanoma
A549/ATCC NSCLC = system: A549/ATCC NSCLC

SMILES | growth (NCI-H23 lung) | growth (NCI-H226 lung) | growth (NCI-H322M lung) | growth (HOP-62 NSCLC) | growth (NCI-H460 lung) | growth (HOP-92 NSCLC) | growth (NCI-H522 lung) | growth (786-0 renal) | growth (COLO 205 colon) | growth (DU-145 prostate) | growth (K-562 leukemia) | growth (MALME-3M melanoma) | growth (MDA-MB-231 breast) | growth (RXF 393 renal) | growth (SF-268 CNS) | growth (SF-295 CNS) | growth (SF-539 CNS) | growth (UACC-257 melanoma) | growth (M14 melanoma) | growth (A549/ATCC NSCLC)
C[C@@H](Nc1c(C#N)cnc2ccc(-c3cnc4[nH]ncc4c3)cc12)c1ccccc1 | 21% | -1.92% (active) | -2.29% (active) | 35.4% | 15.4% | -11.3% (active) | 13.1% | 11% | 84.2% | 12.3% | 22.4% | -2.53% (active) | 9.96% (active) | -15.1% (active) | 25.7% | -0.0923% (active) | 7.78% (active) | 32.5% | 29.9% | –
O=C(NNC(=O)c1ccc(OCc2nc3ccc(Cl)cc3[nH]2)cc1)Nc1ccc(Cl)c(C(F)(F)F)c1 | 35.9% | 64.1% | 43.6% | 68.4% | 38.1% | -1.57% (active) | – | 70.1% | 85.6% | 65.7% | 39.1% | 45.7% | 17.4% | 67.3% | 78.2% | 84.9% | 39.3% | 73% | 79.2% | –
Cc1ccc(C(=O)Nc2cc(-n3ccnc3)cc(C(F)(F)F)c2)cc1-n1cc(-c2cnc3cccnn23)nn1 | 82% | 89.9% | 113% | 107% | 97% | 78.8% | – | 103% | 42.2% | 111% | 9.87% (active) | -7.64% (active) | 31.5% | 94.8% | 120% | 107% | 84.7% | 47.8% | 25.4% | 101%
COc1cc(CNC(=O)C[C@H](C)CCC=C(C)C)ccc1OCc1cn(-c2ccc(Cl)c(Cl)c2)nn1 | 68.5% | 50.5% | 82.5% | 95.7% | 45.5% | 51.6% | – | 80.4% | 53.6% | 76.8% | 51.9% | 77.4% | 75.7% | 74.8% | 58.4% | 80.5% | 5.3% (active) | 91% | 89% | 46.5%
O=C(NC(=S)N1CCN(c2ncnc3c2cnn3-c2ccccc2)CC1)c1ccc(F)cc1 | 77.5% | 84.9% | 75.8% | 70.6% | 43.8% | 67.9% | 57.6% | 98.6% | 90.4% | 86.4% | 51.3% | 78.1% | 84.2% | 77% | 80.2% | 69.3% | 73.8% | 89% | 86.8% | –
COc1ccc(-c2cc(-c3cc(C(C)C)c(O)cc3C)nn2-c2ccc(S(N)(=O)=O)cc2)cc1 | 41.5% | 78.6% | 72.3% | 51.5% | 33.8% | 45.4% | – | 25.5% | 122% | 16.2% | 13.6% | 60.1% | 27.9% | 26.7% | 47.2% | 19.8% | -28% (active) | 60.5% | 42.8% | 40.4%
O=C(N/N=C/c1occc1Br)c1[nH]c2ccc(Br)cc2c1-c1ccccc1 | -100% (active) | -82.5% (active) | -81.2% (active) | -69.1% (active) | -86.2% (active) | -74.1% (active) | – | -76.6% (active) | -73.5% (active) | -78.4% (active) | 6.6% (active) | -94.9% (active) | -83.1% (active) | -88.2% (active) | -65.9% (active) | -91.2% (active) | -100% (active) | -68.2% (active) | -84.5% (active) | -41.7% (active)
COc1cc(-c2ccc3ncnc(N4CCc5ccc(Cl)cc54)c3c2)cnc1Cl | 19.9% | 18.8% | 15.9% | 50.2% | 12.4% | -0.319% (active) | – | 14.1% | 32.1% | 10.6% | 23.1% | 34.9% | 30.8% | -4.17% (active) | 40.2% | 35% | 24.8% | 59.2% | 29.8% | 34.7%
